We go through 4 compounds from PubChem BioAssay.

Assay [1] can be described thus: growth inhibition of DIPG glioma cells, dose response, cell-based, SU-DIPG-XVII, MIPE5.0, CellTiter-Glo, qHTS (AID 1347060; cut-off not given, nearly all actives have AC50 up to about 26 µM;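 as to AC50: cells exposed to compound for 48 hours before viability readout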). Conditions: SU-DIPG-XVII viability, CellTiter-Glo ATP luminescence. Background: In ATP-based viability assays light output follows the ATP content of the culture.
Assay [2] is described as follows: viability loss in pontine glioma line – cell-based, SU-DIPG-XXV, MIPE5.0, CellTiter-Glo, qHTS, dose response (AID 1347065; cut-off not given, nearly all actives have AC50 up to about 26 µM;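 also: cells exposed to compound for 48 hours before ATP readout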). Conditions: CellTiter-Glo ATP luminescence.
A short description of assay [3]: sensitizers of A549 cells to miR-34 induction, primary screen, imaging, A549 dox-inducible miR-34, nuclei and caspase counts (AID 1347080;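 active = compounds whose cell count with miR-34 switched on is under 0.7 times the count with it off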). Conditions: A549 miR-34 inducible, Hoechst nuclei count, 48 h.
Assay [4] is described as follows: survival rescue of mitochondrial mutant cells in low glucose, primary screen, MELAS cybrids, Rieske KO mouse fibroblasts, CellTiter-Glo (AID 1508586;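 active = mean z-score across replicates of 1.96 or higher in either the MELAS or the Rieske mutant cell line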;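 also: z relative to plate mean and SD of compound and empty wells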).
A short description of assay [5]: JHH-DIPG-1 glioma cell viability, MIPE5.0 library, CellTiter-Glo luminescence, qHTS (AID 1347067; cut-off not given, nearly all actives have AC50 up to about 26 µM;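 also: cells exposed to compound for 48 hours before readout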). Conditions: JHH-DIPG-1 glioma viability, CellTiter-Glo ATP luminescence.
The nature of assay [6]: SU-DIPG-XXV glioma cell viability, MIPE5.0 library, qHTS (AID 1347068; cut-off not given, nearly all actives have IC50 up to about 30 µM). (In general: In qHTS, concentration-response curves come from the screen itself.)
Assay [7] can be described thus: ovarian cancer cell viability with rucaparib, profiling panel, oncology-focused library, rucaparib conditional (AID 1508598). Conditions: patient-derived ovarian cancer cells, CellTiter-Glo viability, 144 h, stronger effect = lower value.
Setting [8] is: stronger effect = lower value, cell number ratio, induced over uninduced.
Setting [9] is: measured here: relative caspase fold change +Dox/-Dox.
Setting [10] is: measured here: total cells with miR-34 induction, stronger effect = lower value.
Setting [11] is: measured here: total cells without miR-34 induction.
Where [12] appears, read: MELAS cybrid survival, CellTiter-Glo 48 h, stronger effect = higher value.
Where [13] appears, read: Rieske KO mouse fibroblast survival, CellTiter-Glo 72 h.

SMILES strings stand for the structures. Records with an inconclusive call do not appear. Active and inactive are the calls of the source.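 The calls were made as follows, unless noted: active = normalized viability below 100% at a tested concentration; inactive = the rest.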

What is called AC50 is the concentration giving half of the maximal activity seen. As for `CC(Nc1ncnc2nc[nH]c12)c1cc2cccc(Cl)c2c(=O)n1-c1ccccc1` (stereo not given), the AC50 in assay [1] and in assay [2] was 18.6 µM (active) throughout. The fold change in assay [3] (setting [8]) is 0.872 (inactive); in assay [3] (setting [9]), 0.835. The cell count amounted to 6590 in assay [3] (setting [10]) and 7550 in assay [3] (setting [11]). Moreover, the z-score in assay [4] (setting [12]) is -0.147 (inactive); in assay [4] (setting [13]), -0.173.

A word on the viability: it is a read-out of living cells in per cent, often relative to untreated cells. For `Cc1cnc(-c2ccccc2C(C)C)nc1NCc1ccc(-n2ccnn2)cc1`, the result in assay [1], in assay [2], in assay [5] and in assay [6] was inactive. Besides, the fold change in assay [3] (setting [8]) is 0.905 (inactive); in assay [3] (setting [9]), 0.465. The figures for the cell count in assay [3] (setting [10]) and in assay [3] (setting [11]) were 7550 and 8340, respectively. Further, the z-score in assay [4] (setting [12]) was -0.372 (inactive); in assay [4] (setting [13]), 0.422. The viability in assay [7] (at 0.000305 µM, OCI-C5x cells, with rucaparib 10 µM, 100% = cells with rucaparib alone) is 118% (inactive); in assay [7] (at 0.000305 µM, OCI-C5x cells, without rucaparib) it was 116% (inactive); in assay [7] (at 0.000305 µM, OCI-P5x cells, with rucaparib 20 µM, 100% = cells with rucaparib alone), 101% (inactive); in assay [7] (at 0.000305 µM, OCI-P5x cells, without rucaparib), 100% (inactive); in assay [7] (at 0.00122 µM, OCI-C5x cells, with rucaparib 10 µM, 100% = cells with rucaparib alone), 132% (inactive); in assay [7] (at 0.00122 µM, OCI-C5x cells, without rucaparib), 118% (inactive). Further, the viability in assay [7] (at 0.00122 µM, OCI-P5x cells, with rucaparib 20 µM, 100% = cells with rucaparib alone) is 95.9% (active); in assay [7] (at 0.00122 µM, OCI-P5x cells, without rucaparib), 102% (inactive); in assay [7] (at 0.00488 µM, OCI-C5x cells, with rucaparib 10 µM, 100% = cells with rucaparib alone) it was 132% (inactive); in assay [7] (at 0.00488 µM, OCI-C5x cells, without rucaparib), 120% (inactive); in assay [7] (at 0.00488 µM, OCI-P5x cells, with rucaparib 20 µM, 100% = cells with rucaparib alone), 98.5% (active); in assay [7] (at 0.00488 µM, OCI-P5x cells, without rucaparib) it was 102% (inactive). Also, the viability is 123% (inactive) in assay [7] (at 0.0195 µM, OCI-C5x cells, with rucaparib 10 µM, 100% = cells with rucaparib alone); 110% (inactive) in assay [7] (at 0.0195 µM, OCI-C5x cells, without rucaparib); 103% (inactive) in assay [7] (at 0.0195 µM, OCI-P5x cells, with rucaparib 20 µM, 100% = cells with rucaparib alone); 97.4% (active) in assay [7] (at 0.0195 µM, OCI-P5x cells, without rucaparib); 123% (inactive) in assay [7] (at 0.0781 µM, OCI-C5x cells, with rucaparib 10 µM, 100% = cells with rucaparib alone); 118% (inactive) in assay [7] (at 0.0781 µM, OCI-C5x cells, without rucaparib). For the same compound, the viability is 100% (inactive) in assay [7] (at 0.0781 µM, OCI-P5x cells, with rucaparib 20 µM, 100% = cells with rucaparib alone); 97.6% (active) in assay [7] (at 0.0781 µM, OCI-P5x cells, without rucaparib); 126% (inactive) in assay [7] (at 0.313 µM, OCI-C5x cells, with rucaparib 10 µM, 100% = cells with rucaparib alone); 126% (inactive) in assay [7] (at 0.313 µM, OCI-C5x cells, without rucaparib); 96.4% (active) in assay [7] (at 0.313 µM, OCI-P5x cells, with rucaparib 20 µM, 100% = cells with rucaparib alone); 101% (inactive) in assay [7] (at 0.313 µM, OCI-P5x cells, without rucaparib). In addition, the viability in assay [7] (at 1.25 µM, OCI-C5x cells, with rucaparib 10 µM, 100% = cells with rucaparib alone) was 127% (inactive); in assay [7] (at 1.25 µM, OCI-C5x cells, without rucaparib), 119% (inactive); in assay [7] (at 1.25 µM, OCI-P5x cells, with rucaparib 20 µM, 100% = cells with rucaparib alone), 104% (inactive); in assay [7] (at 1.25 µM, OCI-P5x cells, without rucaparib) it was 96.9% (active); in assay [7] (at 5 µM, OCI-C5x cells, with rucaparib 10 µM, 100% = cells with rucaparib alone) it was 129% (inactive); in assay [7] (at 5 µM, OCI-C5x cells, without rucaparib), 130% (inactive). Moreover, the viability in assay [7] (at 5 µM, OCI-P5x cells, with rucaparib 20 µM, 100% = cells with rucaparib alone) was 94.5% (active); in assay [7] (at 5 µM, OCI-P5x cells, without rucaparib), 97.8% (active).

Turning to `C[C@H](NC(=O)CCC(F)(F)F)C(=O)N[C@@H]1C(=O)N(CCO)c2ncccc2-c2ccccc21`, the call in assay [1] and in assay [5] was inactive.

On to `[2H]C([2H])(Nc1nc(-c2ccccc2C([2H])(C([2H])([2H])[2H])C([2H])([2H])[2H])ncc1C)c1ccc(-n2ccnn2)cc1`, for which the outcome in assay [1], in assay [2] and in assay [6] was inactive.
